The values below come from PubChem BioAssay (Tox21).

In assay [1] the test system is thyroid hormone receptor (rat, GH3 cells). The experiment in a line: qHTS assay to identify small molecule agonists of the thyroid receptor (TR) signaling pathway (AID 743066; calls by dose curve). In general terms: Quantitative high-throughput screening tests each substance at several concentrations.
The nature of assay [2]: qHTS assay to identify small molecule antagonists of the estrogen receptor alpha (ER-alpha) signaling pathway - cell viability counter screen (AID 743074; calls by dose curve; note: nearly all actives have a fitted effect of over 45% in size).
The nature of assay [3]: qHTS assay to identify aromatase inhibitors - cell viability counter screen (AID 743084).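 Note: cells stimulated with testosterone during compound exposure; nearly all actives have a fitted effect of over 55% in size.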 Note: potency is the fitted concentration of half-maximal effect.
The target of assay [4] is Aryl hydrocarbon receptor (Homo sapiens) (UniProt P35869). Kind of assay: qHTS assay to identify small molecule that activate the aryl hydrocarbon receptor (AhR) signaling pathway (AID 743085).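 For activation: HG2L7.5c1 human HepG2 liver cells with stably integrated DRE-driven firefly reporter; series mostly up to about 70 µM.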 Note: nearly all actives have a fitted effect of over 15% in size. Note: potency is the fitted concentration of half-maximal effect. In short, it runs like this:
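Reporter assay in engineered HepG2 line HG2L7.5c1, whose plasmid carries twenty dioxin responsive elements upstream of firefly luciferase. Treatment lasted 24 h at 37C; ONE-Glo luminescence gauged induction.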

The target of assay [5] is Peroxisome proliferator-activated receptor gamma (Homo sapiens) (UniProt P37231). The experiment in a line: qHTS assay to identify small molecule antagonists of the peroxisome proliferator-activated receptor gamma (PPARg) signaling pathway (AID 743191; calls by dose curve; note: series mostly up to about 63 µM; nearly all actives have a fitted effect of over 30% in size). In short, it runs like this: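 GeneBLAzer PPARg UAS-bla HEK293H cells carrying a UAS-driven beta-lactamase reporter were plated at 3000 cells/well, preincubated 5 h at 37C, then given compound for 17 h at 37C; LiveBLAzer B/G FRET substrate was read after 1 h at room temperature.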

The nature of assay [6]: qHTS assay for small molecule activators of the heat shock response signaling pathway - cell viability counter screen (AID 743209). Note: nearly all actives have a fitted effect of over 50% in size. Note: potency is the fitted concentration of half-maximal effect. The procedure, abridged: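 Quantitative HTS format, Tox21 10K library. HeLa cells carrying an HSE-driven beta-lactamase reporter were treated 5 h at 37 C, then assessed for viability by CellTiter-Glo luminescence.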
Assay [7] addresses Estrogen receptor (Homo sapiens) (UniProt P03372). The experiment in a line: qHTS assay to identify small molecule antagonists of the estrogen receptor alpha (ER-alpha) signaling pathway (AID 743069; active = well fitted curve in the direction sought with a large enough effect in the signal ratio in the repeat runs, not every such curve was filed as active; inconclusive = weak or mixed curves, or effect the other way; inactive = no such curve, though single readings can be large or run the other way; the % refers to the signal ratio; note: potency is the fitted concentration of half-maximal effect). The procedure, abridged:
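HEK293 cells stably carrying an ER-alpha-UAS-bla beta-lactamase reporter were pre-cultured overnight in 2% charcoal-stripped FBS medium. Test compounds in DMSO were added together with 17beta-estradiol for 18 hr at 37C. Read-out was fluorescence after 2 hr with LiveBLAzer B/G FRET substrate at room temperature.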

The target is the same in assay [8]. Kind of assay: qHTS assay to identify small molecule agonists of the estrogen receptor alpha (ER-alpha) signaling pathway (AID 743075; calls by dose curve; note: potency is the fitted concentration of half-maximal effect).
The target is the same in assay [9]. Kind of assay: qHTS assay to identify small molecule agonists of the estrogen receptor alpha (ER-alpha) signaling pathway using the BG1 cell line (AID 743079). Note: nearly all actives have a fitted effect of over 20% in size. Note: potency is the fitted concentration of half-maximal effect.
The nature of assay [10]: qHTS assay to identify small molecule antagonists of the estrogen receptor alpha (ER-alpha) signaling pathway using the BG1 cell line (AID 743080; calls by dose curve;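 note: BG1 cells stimulated with 17beta-estradiol alongside compound; nearly all actives have a fitted effect of over 25% in size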; note: potency is the fitted concentration of half-maximal effect). The procedure, abridged: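 Luminescence from a 4×ERE-luciferase reporter in BG1-Luc-4E2 cells served as read-out. Cells, pre-cultured 5 days in stripped-serum phenol-red-free medium, were exposed to compound with 17beta-estradiol co-stimulation for 21.5 h at 37 C.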

Assay [11] is described as follows: qHTS assay to identify small molecule antagonists of the estrogen receptor alpha (ER-alpha) signaling pathway using the BG1 cell line - cell viability counter screen (AID 743081).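 Note: compound given together with 17beta-estradiol as the ER stimulus; series mostly up to about 70 µM; nearly all actives have a fitted effect of over 45% in size.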
Another assay concerns the target Aromatase (Homo sapiens) (UniProt P11511). The experiment in a line: qHTS assay to identify aromatase inhibitors (AID 743083). Note: nearly all actives have a fitted effect of over 55% in size. Note: potency is the fitted concentration of half-maximal effect.
A short description of assay [12]: qHTS assay to identify small molecule that activate the aryl hydrocarbon receptor (AhR) signaling pathway - cell viability counter screen (AID 743086). Note: nearly all actives have a fitted effect of over 45% in size. Note: potency is the fitted concentration of half-maximal effect. In short, it runs like this: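 HepG2-AhR-luc (HG2L7.5c1) cells, 4000/well, were preincubated 5 h at 37C, exposed to compound in qHTS format for 24 hr at 37C, then given CellTiter-Fluor for 30 min; viability was read as fluorescence in the reporter wells.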

The target in assay [13] is Peroxisome proliferator-activated receptor gamma (Homo sapiens) (UniProt P37231). The experiment in a line: qHTS assay to identify small molecule agonists of the peroxisome proliferator-activated receptor gamma (PPARg) signaling pathway (AID 743094; active = well fitted activation curve with a large enough effect in the signal ratio in the repeat runs, not every such curve was filed as active; inconclusive = weak or mixed curves, or effect the other way; inactive = no such curve, though single readings can be large or run the other way; the % refers to the signal ratio). In short, it runs like this: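 Stably transfected HEK293H cells (GeneBLAzer PPARg UAS-bla) were incubated with test substances for 17 h at 37C after a 5 h pre-incubation; beta-lactamase activity was then detected by FRET substrate fluorescence.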

A short description of assay [14]: qHTS assay to identify small molecule antagonists of the peroxisome proliferator-activated receptor gamma (PPARg) signaling pathway - cell viability counter screen (AID 743194). Note: nearly all actives have a fitted effect of over 55% in size. Note: potency is the fitted concentration of half-maximal effect. In short, it runs like this:
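PPARg-UAS-bla HEK293H cells were plated, rested 5 h at 37 C, then treated with compounds plus rosiglitazone (50 nM final) for 17 h at 37 C; viability was then read by CellTiter-Glo luminescence after 30 min at room temperature.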

Assay [15] is described as follows: qHTS assay for small molecule agonists of the antioxidant response element (ARE) signaling pathway - cell viability counter screen (AID 743203; calls by dose curve; note: nearly all actives have a fitted effect of over 55% in size; note: potency is the fitted concentration of half-maximal effect). In short, it runs like this: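 Cells (ARE-bla HepG2, 2,000/well) receive DMSO-dissolved compounds after a 5 hrs rest. Plates incubate 16 hrs at 37C/5% CO2. CellTiter-Glo luminescence is then recorded after 30 min at room temperature.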

Assay [16] is described as follows: qHTS assay for small molecule activators of the heat shock response signaling pathway (AID 743210; active = well fitted activation curve with a large enough effect in the signal ratio in the repeat runs, with a control signal flat, not every such curve was filed as active; inconclusive = weak or mixed curves; the % refers to the signal ratio; note: series mostly up to about 63 µM). The procedure, abridged:
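HSE-bla HeLa cells (beta-lactamase reporter under heat shock response elements) were exposed to compounds for 5 h at 37 C, then loaded with LiveBLAzer B/G FRET substrate for 2.5 h at room temperature before fluorescence reading.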

The nature of assay [17]: qHTS assay for small molecule agonists of the antioxidant response element (ARE) signaling pathway (AID 743202; active = well fitted activation curve with a large enough effect in the signal ratio in the repeat runs, not every such curve was filed as active; inconclusive = weak or mixed curves, or effect the other way; inactive = no such curve, though single readings can be large or run the other way; the % refers to the signal ratio; note: potency is the fitted concentration of half-maximal effect). The procedure, abridged: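 Read-out: LiveBLAzer B/G FRET substrate fluorescence after 2 h at room temperature, following 16 h compound treatment at 37 C of HepG2 cells carrying an ARE-driven beta-lactamase reporter.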
The nature of assay [18]: qHTS assay to identify small molecule antagonists of the thyroid receptor (TR) signaling pathway (AID 743065). Note: nearly all actives have a fitted effect of over 55% in size. Note: potency is the fitted concentration of half-maximal effect. In short, it runs like this: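 GH3.TRE-Luc rat pituitary cells carrying two TR response elements driving luciferase were plated for 4 h, given compound plus 1 nM T3 (final), and incubated 23.5 h at 37 C. ONE-Glo luminescence measured reporter inhibition; CellTiter-Fluor fluorescence tracked cytotoxicity.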

Several values for one entry are separate records, joined by “and”; a condition that tells them apart may be missing. Equal entries are not always repeated. Some structures have more than one record in an assay (separate samples or runs), and their calls can disagree. Activity calls are given as the source filed them. Unless noted, calls come from the whole dose curve; as a rule, active = well fitted curve in the direction sought with a large enough effect in the repeat runs; inconclusive = weak or mixed curves; inactive = no such curve, though single readings can be large; an effect the other way counts as inactive or inconclusive.

Peroxisome proliferator-activated receptor gamma (Homo sapiens), sequence (P37231 whole entry, looked up): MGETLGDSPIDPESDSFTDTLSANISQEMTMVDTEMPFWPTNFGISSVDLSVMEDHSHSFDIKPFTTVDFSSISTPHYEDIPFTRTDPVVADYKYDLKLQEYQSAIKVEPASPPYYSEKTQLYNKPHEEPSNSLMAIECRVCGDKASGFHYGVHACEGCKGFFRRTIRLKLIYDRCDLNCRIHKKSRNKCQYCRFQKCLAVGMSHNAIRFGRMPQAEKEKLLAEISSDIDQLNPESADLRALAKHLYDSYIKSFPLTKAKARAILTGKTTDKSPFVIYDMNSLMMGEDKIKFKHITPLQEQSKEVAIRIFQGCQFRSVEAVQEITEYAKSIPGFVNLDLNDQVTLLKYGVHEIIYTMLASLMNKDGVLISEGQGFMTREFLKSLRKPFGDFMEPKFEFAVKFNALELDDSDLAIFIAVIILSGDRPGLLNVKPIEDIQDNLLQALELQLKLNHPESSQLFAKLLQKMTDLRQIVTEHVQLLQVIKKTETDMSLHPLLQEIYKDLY
Aryl hydrocarbon receptor (Homo sapiens), sequence (P35869 whole entry, looked up): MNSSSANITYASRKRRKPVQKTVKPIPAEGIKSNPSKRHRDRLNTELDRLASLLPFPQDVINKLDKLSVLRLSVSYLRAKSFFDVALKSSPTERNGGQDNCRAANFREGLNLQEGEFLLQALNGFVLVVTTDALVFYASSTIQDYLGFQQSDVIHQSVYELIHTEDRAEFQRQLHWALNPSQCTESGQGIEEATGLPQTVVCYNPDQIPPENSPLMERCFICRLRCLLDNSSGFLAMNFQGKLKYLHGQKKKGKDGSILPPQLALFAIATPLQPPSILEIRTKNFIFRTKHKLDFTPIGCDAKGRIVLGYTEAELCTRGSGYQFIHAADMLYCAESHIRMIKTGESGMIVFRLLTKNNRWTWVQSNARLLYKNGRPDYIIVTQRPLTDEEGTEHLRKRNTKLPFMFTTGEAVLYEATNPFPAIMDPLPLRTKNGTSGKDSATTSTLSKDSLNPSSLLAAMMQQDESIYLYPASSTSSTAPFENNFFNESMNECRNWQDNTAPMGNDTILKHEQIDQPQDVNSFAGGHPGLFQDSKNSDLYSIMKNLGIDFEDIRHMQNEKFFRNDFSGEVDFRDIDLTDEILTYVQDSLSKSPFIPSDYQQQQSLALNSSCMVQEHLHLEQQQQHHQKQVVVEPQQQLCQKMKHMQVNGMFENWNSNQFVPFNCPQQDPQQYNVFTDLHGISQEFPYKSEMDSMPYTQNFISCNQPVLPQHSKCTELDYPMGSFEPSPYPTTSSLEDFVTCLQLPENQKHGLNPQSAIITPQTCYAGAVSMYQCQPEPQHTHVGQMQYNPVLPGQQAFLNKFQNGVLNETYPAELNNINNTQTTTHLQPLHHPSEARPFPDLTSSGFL
Aromatase (Homo sapiens), sequence (P11511 whole entry, looked up): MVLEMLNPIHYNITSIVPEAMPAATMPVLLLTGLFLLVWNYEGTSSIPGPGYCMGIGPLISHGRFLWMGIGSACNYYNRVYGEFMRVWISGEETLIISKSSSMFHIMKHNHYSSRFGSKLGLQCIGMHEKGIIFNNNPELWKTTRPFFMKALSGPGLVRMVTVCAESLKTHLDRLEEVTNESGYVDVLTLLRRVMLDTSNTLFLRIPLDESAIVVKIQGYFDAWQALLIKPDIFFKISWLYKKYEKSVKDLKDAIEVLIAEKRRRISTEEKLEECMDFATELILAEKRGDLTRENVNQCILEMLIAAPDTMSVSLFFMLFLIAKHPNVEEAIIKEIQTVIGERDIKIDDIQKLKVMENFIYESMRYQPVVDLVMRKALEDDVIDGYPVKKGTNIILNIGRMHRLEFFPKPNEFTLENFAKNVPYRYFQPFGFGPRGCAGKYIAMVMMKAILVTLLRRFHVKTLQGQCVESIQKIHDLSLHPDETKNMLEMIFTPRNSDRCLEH
Estrogen receptor (Homo sapiens), sequence (P03372 whole entry, looked up): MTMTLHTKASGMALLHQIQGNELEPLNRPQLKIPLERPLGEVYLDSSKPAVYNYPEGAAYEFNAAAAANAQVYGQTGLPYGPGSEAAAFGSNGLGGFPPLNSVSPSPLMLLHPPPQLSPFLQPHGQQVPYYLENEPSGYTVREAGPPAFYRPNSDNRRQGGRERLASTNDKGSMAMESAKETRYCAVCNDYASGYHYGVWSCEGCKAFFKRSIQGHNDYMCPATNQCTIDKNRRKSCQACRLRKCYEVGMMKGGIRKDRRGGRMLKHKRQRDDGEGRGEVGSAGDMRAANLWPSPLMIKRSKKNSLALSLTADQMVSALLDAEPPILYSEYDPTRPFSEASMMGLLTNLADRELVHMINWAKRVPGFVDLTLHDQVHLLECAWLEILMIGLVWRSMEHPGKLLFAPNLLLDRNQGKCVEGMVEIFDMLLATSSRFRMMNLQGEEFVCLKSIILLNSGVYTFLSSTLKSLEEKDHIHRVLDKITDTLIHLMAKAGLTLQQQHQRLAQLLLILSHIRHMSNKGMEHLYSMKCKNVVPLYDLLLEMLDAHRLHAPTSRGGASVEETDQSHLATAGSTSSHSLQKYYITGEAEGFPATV

As for `O=C1c2ccccc2C(=O)c2c(O)ccc(O)c21`, the Potency entry in assay [1], in assay [2], in assay [5] and in [6] was “inactive” each time. The Potency in [3] is 38.6 µM (active); in assay [4], 7.7 µM (active).

In the case of `C[C@@H]1[C@H](O)[C@@H](C)/C=C/C=C\C=C\C=C\C=C\C=C\C=C\[C@H](O[C@@H]2O[C@H](C)[C@@H](O)[C@H](N)[C@@H]2O)C[C@@H]2O[C@](O)(C[C@@H](O)C[C@@H](O)[C@H](O)CC[C@@H](O)C[C@@H](O)CC(=O)O[C@H]1C)C[C@H](O)[C@H]2C(=O)O` (stereo in doubt), the Potency result in assay [7], in assay [2], in assay [8], in [9], in [10] and in [11] was “inactive” in each case. The Potency result (with Aromatase (Homo sapiens); in [4]; in assay [12]; in assay [14]; in [15]; in [6]) was “inactive” throughout. Further, in assay [16], the Potency result was “inactive”. Besides, the Potency entry in assay [3] was “inactive and 34.4 µM (active)”. Further, the call in assay [13] was inactive.

As to `O=C1[C@@H]2[C@H]3CC[C@H](C3)[C@@H]2C(=O)N1CCCCN1CCN(c2ncccn2)CC1`, the Potency result (in assay [7]; in assay [2]; in assay [8]; in [9]; in [11]; with Aromatase (Homo sapiens)) was “inactive” each time. For the same molecule, the Potency entry in assay [3], in assay [4], in assay [12], in assay [5], in [14] and in assay [15] was “inactive” throughout. Moreover, the Potency entry in assay [6] and in assay [16] was “inactive” each time. Moreover, the result in [13] was inactive.

As to `O=C(O)CCC(=O)c1ccc(-c2ccccc2)cc1`, the Potency result (in [2]; in assay [11]; with Aromatase (Homo sapiens); in assay [3]; in [4]; in assay [12]) was “inactive” each time. The Potency entry in [14], in assay [15] and in [16] was “inactive” throughout.

As to `CC(=O)OCC(C)C`, the Potency entry (in assay [8]; in [11]; with Aromatase (Homo sapiens); in assay [3]; in assay [4]; in assay [12]) was “inactive” throughout. The Potency entry in [5], in assay [14], in assay [15], in [6] and in [16] was “inactive” in each case. Also, the molecule was classed as inactive in assay [13].

On to `CCCc1nc2c(C)cc(-c3nc4ccccc4n3C)cc2n1Cc1ccc(-c2ccccc2C(=O)O)cc1`, for which the Potency result (in assay [1]; in [2]; in assay [8]; in assay [9]; in assay [11]; with Aromatase (Homo sapiens)) was “inactive” throughout. Also, the Potency result in [3], in [4], in assay [12], in [14], in assay [15] and in assay [6] was “inactive” each time. Moreover, the Potency result in [16] is “inactive”. In addition, the Potency in [17] was 26.6 µM (active).

Consider `CC(C)(C)CCCCCCOC(=O)c1ccccc1C(=O)OCCCCCCC(C)(C)C`, for which the Potency result in [18], in assay [7], in assay [8], in assay [9], in assay [10] and in assay [11] was “inactive” in each case. In addition, the Potency result (with Aromatase (Homo sapiens); in assay [3]; in [4]; in [12]; in [5]; in assay [14]) was “inactive” in each case. The Potency result in [15], in assay [6] and in [16] was “inactive” throughout. Also, in assay [13], the call was inactive.

As to `CCNc1nc(N)nc(Cl)n1`, the Potency result in [18], in assay [2], in assay [11], in assay [12], in [14] and in assay [15] was “inactive” each time. Also, the Potency entry in assay [6] and in assay [16] was “inactive” throughout.

For the molecule `CCOC(=O)Oc1ccc(CCNC(=O)[C@H](CCSC)NC(C)=O)cc1OC(=O)OCC`, the Potency result in assay [5], in assay [14], in assay [17], in assay [15], in [6] and in assay [16] was “inactive” each time.

With `CCN(CC)CCOC(=O)C(c1ccccc1)c1ccccc1`, the Potency result (in assay [1]; in assay [11]; in the assay with Aromatase (Homo sapiens); in [3]; in assay [4]; in assay [12]) was “inactive” in each case. In addition, the Potency entry in assay [5], in assay [14], in [17], in [15] and in assay [6] was “inactive” each time. Besides, the call in assay [13] was inactive.

As for `Cc1cc(CCCOc2c(C)cc(-c3noc(C(F)(F)F)n3)cc2C)on1`, the Potency result in assay [5], in [14] and in [15] was “inactive” in each case.

Regarding `CCCCOCCOC(=O)c1cccnc1`, the Potency result in assay [5], in assay [14], in assay [17], in [15], in assay [6] and in assay [16] was “inactive” each time.

Take `CCOc1ncc(F)c(=O)[nH]1`: the Potency result in assay [14], in assay [17], in assay [15] and in [6] was “inactive” in each case.

As to `Oc1ccc2c(c1)Cc1ccccc1-2`, the Potency result (in assay [1]; in assay [2]; in assay [11]; in the assay with Aromatase (Homo sapiens); in assay [3]; in assay [12]) was “inactive” throughout. Also, the Potency result in assay [14], in [15], in [6] and in [16] was “inactive” throughout. For the same molecule, the Potency in assay [8] is 24.5 µM [activator] (active); in assay [9] it was 13.7 µM (active).

Regarding `O=[N+]([O-])C1(Br)COCOC1`, the Potency in assay [18] is 15.4 µM (active); in [10], 96.9 µM (active); with Aromatase (Homo sapiens) it was 30.6 µM (active); in assay [3] it was 43.3 µM (active); in [6], 49 µM (active). The Potency entry in assay [7], in assay [2], in [8], in [9], in assay [11] and in assay [4] was “inactive” in each case. Also, the Potency result in assay [12] is “inactive”. Besides, the molecule was called inactive in [13].

Regarding `O[C@@H](CNC[C@H](O)[C@H]1CCc2cc(F)ccc2O1)[C@@H]1CCc2cc(F)ccc2O1`, the Potency in assay [18] is 9.44 µM (active); in assay [7], 26.8 µM [inconclusive] (active); in the assay with Aromatase (Homo sapiens) it was 33.5 µM (active); in assay [12] it was 26.6 µM (active); in assay [14], 29.8 µM (active); in assay [15], 21.1 µM (active). Besides, the Potency entry in assay [2], in assay [8], in assay [9], in assay [10], in [4] and in assay [6] was “inactive” each time. Besides, in [16], the Potency result was “inactive”.

Turning to `CCCCCCCCCCCSCC(=O)O`, the Potency in assay [7] is 54.9 µM [inconclusive] (active); in assay [6], 49 µM (active). In addition, the Potency result (in [2]; in assay [8]; in assay [11]; with Aromatase (Homo sapiens); in [3]; in [4]) was “inactive” throughout. For the same molecule, the Potency entry in [12], in [14] and in assay [15] was “inactive” throughout.

Consider `CC[C@@H](CO)NCCN[C@@H](CC)CO`, for which the Potency result (in assay [2]; in assay [11]; with Aromatase (Homo sapiens); in [3]; in assay [4]; in [12]) was “inactive” in each case. Besides, the Potency result in assay [5], in [14], in [17], in assay [15] and in [6] was “inactive” each time. In assay [13], the molecule was classed as inactive.
